Assay [1] has as its system PRMT1 (protein arginine N-methyltransferase 1). Kind of assay: PRMT1 binders on small-molecule microarrays, primary screen, biochemical, small-molecule microarray, 635 nm fluorescence (AID 1088).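 Also: binding of Prmt1 protein to compounds spotted on small-molecule microarray slides.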 Conditions: small-molecule microarray binding, higher = more signal.
Assay [2] is described as follows: yeast growth modulation, basal conditions, primary screen, YJM789 clinical isolate, OD600, 24 h (AID 1089).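 Also: growth of clinical yeast isolate S. cerevisiae YJM 789 seeded 1000 cells per well; test concentration not given here.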 Conditions: S. cerevisiae YJM789 growth, higher = more signal, called active from +8 up or from −8 down.
Assay [3] in a line: fission yeast growth modulation, primary screen, strain 972, OD600, 24 h, no modulator (AID 1090).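 Also: basal condition with compound alone and no growth modifier present; test concentration not given here.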 As to conditions: S. pombe 972 growth, higher = more signal, called active from +8 up or from −8 down.
The nature of assay [4]: S. cerevisiae growth modulation with rapamycin, primary screen, strain BY4716, OD600, 96 h (AID 1091). Also: test concentration not given here. As to conditions: higher = more signal, called active from +8 up or from −8 down.
For assay [5], the target named is Torsin-1A-interacting protein 2 (Homo sapiens) (UniProt Q8NFQ8). Kind of assay: LULL1 binders on small-molecule microarray, primary screen, cell lysate, human LULL1 lysate, 635/667 nm fluorescence (AID 1092).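 Also: probe is lysate of COS7 cells overexpressing human LULL1; score merges per-feature 667 nm fluorescence with signal-to-noise.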 Conditions: hLULL1 lysate binding, 635 nm fluorescence, higher = more signal.
Sequence of Torsin-1A-interacting protein 2 (Homo sapiens) (Q8NFQ8 whole entry, looked up): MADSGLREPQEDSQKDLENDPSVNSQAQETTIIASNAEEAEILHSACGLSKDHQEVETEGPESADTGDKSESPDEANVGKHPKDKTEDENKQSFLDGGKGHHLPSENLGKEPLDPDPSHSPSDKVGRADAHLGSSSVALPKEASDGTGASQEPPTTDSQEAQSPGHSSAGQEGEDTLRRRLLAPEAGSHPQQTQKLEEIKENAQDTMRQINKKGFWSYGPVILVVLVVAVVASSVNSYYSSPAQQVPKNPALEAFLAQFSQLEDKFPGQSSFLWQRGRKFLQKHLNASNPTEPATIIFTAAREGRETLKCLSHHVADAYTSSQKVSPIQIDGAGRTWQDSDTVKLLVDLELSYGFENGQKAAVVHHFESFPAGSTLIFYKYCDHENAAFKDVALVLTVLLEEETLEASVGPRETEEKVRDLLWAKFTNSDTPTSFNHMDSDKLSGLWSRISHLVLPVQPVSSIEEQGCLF
A short description of assay [6]: E. coli growth modulation, two-sided OD650, primary screen, E. coli filamentation project, strain DRC41, 24 h (AID 1093).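 Also: MC1000 strain lacking acrAB efflux and sulA so SOS filamentation is blocked; test concentration not given here.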 Conditions: OD650, 24 h, higher = more signal, called active from +8 up or from −8 down.
The nature of assay [7]: small-molecule microarray binders of probe aLefty2, primary screen, biochemical, biotinylated probe, 635/667 nm fluorescence (AID 1094).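 Also: score merges spot fluorescence near 667 nm with spot signal-to-noise ratio.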 As to conditions: higher = more signal.
For assay [8], the system named is Noggin (protein binding on small-molecule microarray). Kind of assay: Noggin binders on small-molecule microarray, primary screen, biochemical, 635/667 nm fluorescence (AID 1095).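 Also: score merges 667 nm feature fluorescence with signal to noise over triplicate slides.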 As to conditions: 635 nm fluorescence, higher = more signal.
The target in assay [9] is Neurogenic locus notch homolog protein 3 (Homo sapiens) (UniProt Q9UM47). Kind of assay: NOTCH3 binders on small-molecule microarray, primary screen, biochemical, 635/667 nm fluorescence (AID 1096). As to conditions: NOTCH3 binding, 635 nm fluorescence, higher = more signal.
Sequence of Neurogenic locus notch homolog protein 3 (Homo sapiens) (Q9UM47 whole entry, looked up): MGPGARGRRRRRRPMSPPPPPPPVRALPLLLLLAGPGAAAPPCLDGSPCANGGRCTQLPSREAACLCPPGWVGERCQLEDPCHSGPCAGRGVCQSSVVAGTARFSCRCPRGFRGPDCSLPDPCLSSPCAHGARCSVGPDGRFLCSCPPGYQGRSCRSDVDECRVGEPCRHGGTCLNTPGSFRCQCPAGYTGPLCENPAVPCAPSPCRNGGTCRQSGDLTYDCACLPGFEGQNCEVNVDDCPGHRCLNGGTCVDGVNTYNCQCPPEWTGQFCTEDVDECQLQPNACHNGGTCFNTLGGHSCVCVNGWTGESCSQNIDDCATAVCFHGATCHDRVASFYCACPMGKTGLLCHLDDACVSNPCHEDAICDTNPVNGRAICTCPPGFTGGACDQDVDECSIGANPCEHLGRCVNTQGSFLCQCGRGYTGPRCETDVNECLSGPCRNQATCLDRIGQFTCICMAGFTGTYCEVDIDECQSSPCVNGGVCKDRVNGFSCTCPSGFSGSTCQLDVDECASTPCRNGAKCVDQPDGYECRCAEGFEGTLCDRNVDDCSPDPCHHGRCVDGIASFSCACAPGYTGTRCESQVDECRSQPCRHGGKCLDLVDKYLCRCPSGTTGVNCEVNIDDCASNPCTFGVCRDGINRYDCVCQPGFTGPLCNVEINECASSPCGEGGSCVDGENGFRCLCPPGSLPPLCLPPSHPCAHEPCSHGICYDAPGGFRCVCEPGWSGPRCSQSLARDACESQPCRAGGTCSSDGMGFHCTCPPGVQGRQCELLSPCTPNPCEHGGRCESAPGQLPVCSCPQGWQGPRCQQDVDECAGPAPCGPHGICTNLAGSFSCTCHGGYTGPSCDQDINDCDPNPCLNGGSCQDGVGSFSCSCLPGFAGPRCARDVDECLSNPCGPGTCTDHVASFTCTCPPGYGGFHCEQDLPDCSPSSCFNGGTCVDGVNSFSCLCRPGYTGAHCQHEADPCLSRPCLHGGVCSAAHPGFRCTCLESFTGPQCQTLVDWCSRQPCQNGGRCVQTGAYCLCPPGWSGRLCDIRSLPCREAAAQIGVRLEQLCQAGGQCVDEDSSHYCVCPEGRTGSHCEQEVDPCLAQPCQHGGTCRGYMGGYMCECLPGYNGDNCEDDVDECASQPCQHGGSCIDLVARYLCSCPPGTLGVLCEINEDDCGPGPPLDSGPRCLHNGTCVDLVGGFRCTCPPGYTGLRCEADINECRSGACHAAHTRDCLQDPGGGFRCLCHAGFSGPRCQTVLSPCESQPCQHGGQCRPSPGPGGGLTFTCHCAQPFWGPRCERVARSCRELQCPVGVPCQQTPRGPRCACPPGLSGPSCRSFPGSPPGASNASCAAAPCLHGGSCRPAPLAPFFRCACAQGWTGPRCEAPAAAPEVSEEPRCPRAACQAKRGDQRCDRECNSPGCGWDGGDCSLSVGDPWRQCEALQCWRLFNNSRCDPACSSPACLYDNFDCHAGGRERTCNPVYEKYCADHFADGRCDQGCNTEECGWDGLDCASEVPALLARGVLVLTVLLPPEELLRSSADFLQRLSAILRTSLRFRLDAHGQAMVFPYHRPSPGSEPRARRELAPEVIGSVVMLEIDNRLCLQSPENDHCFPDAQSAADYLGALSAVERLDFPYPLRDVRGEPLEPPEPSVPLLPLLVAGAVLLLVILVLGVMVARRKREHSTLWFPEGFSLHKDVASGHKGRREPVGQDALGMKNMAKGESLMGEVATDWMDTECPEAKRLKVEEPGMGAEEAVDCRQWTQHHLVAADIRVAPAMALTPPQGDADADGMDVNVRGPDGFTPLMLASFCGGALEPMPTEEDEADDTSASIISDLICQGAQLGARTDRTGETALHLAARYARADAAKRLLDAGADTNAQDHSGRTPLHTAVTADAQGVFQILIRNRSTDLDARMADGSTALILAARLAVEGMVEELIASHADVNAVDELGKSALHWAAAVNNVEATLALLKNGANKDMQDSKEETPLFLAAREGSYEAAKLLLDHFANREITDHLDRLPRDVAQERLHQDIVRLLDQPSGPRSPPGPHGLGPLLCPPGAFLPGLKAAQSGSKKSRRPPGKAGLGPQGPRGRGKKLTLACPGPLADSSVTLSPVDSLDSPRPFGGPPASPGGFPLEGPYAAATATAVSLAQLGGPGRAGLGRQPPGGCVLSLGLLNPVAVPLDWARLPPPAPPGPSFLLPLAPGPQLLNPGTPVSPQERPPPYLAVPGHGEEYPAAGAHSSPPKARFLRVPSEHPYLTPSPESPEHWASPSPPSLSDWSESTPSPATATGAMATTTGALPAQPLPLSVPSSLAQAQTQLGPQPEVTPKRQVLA
Assay [10] can be described thus: small-molecule microarray binders of probe aEGFR, primary screen, biochemical, biotinylated probe, 635/667 nm fluorescence (AID 1097).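 Also: probe is a biotinylated anti-EGFR antibody binding compounds printed on slides; score combines fluorescence near 667 nm and signal to noise of each spot.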 Conditions: higher = more signal.
For assay [11], the system named is Plasmodium falciparum Sir2 (PF13_0152, Sir2A). Kind of assay: pfSir2 binders on small-molecule microarrays, primary screen, biochemical, small-molecule microarray, 635 nm fluorescence (AID 1098).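 Also: score merges spot fluorescence intensity with its signal-to-noise ratio.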 Conditions: small-molecule microarray binding, fluorescence 635 nm; higher = more signal.
Assay [12] can be described thus: small-molecule microarray binders of probe aDKK1, primary screen, biochemical, biotinylated probe, 635/667 nm fluorescence (AID 1099).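 Also: score merges 667nm spot fluorescence with signal to noise across triplicate slides; reference of the scale not given here.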 Conditions: higher = more signal.
Assay [13] is described as follows: small-molecule microarray binders of probe aCHRDL2, primary screen, biochemical, biotinylated probe, 635/667 nm fluorescence (AID 1100). Conditions: higher = more signal.
Assay [14] is described as follows: splicing luciferase reporter signal modulators, primary screen, spliceosome inhibition project, cell-based, HEK293, splice +/- reporter (AID 1101).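 Also: HEK293 cells carrying a splicing-competent luciferase reporter gene; test concentration not given here.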 Conditions: luminescence, 24 h, higher = more signal, called active from +8 up or from −8 down. (A reporter such as luciferase makes a cellular process visible.)
The target in assay [15] is Fibroblast growth factor 10 (Homo sapiens) (UniProt O15520). Kind of assay: FGF10 binders on small-molecule microarrays, primary screen, biochemical, small-molecule microarray, 635 nm fluorescence (AID 1102). Conditions: FGF10 binding, fluorescence 635 nm, higher = more signal.
Sequence of Fibroblast growth factor 10 (Homo sapiens) (O15520 whole entry, looked up): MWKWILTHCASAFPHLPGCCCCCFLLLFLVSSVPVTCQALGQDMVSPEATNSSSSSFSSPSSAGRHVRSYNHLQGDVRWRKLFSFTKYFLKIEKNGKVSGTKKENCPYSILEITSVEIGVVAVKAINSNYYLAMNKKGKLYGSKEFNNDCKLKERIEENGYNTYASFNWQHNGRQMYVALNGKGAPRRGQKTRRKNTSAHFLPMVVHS
Assay [16] has as its system glycogen synthase kinase-3 (GSK3A per assay name; protocol says GSK3B). The experiment in a line: GSK3 binders on small-molecule microarrays, primary screen, biochemical, small-molecule microarray, 635 nm fluorescence, GSK3A (AID 1103). Also: the record names both GSK3A and GSK3B. As to conditions: small-molecule microarray binding, fluorescence 635 nm; higher = more signal.
For assay [17], the target named is Epidermal growth factor receptor (Homo sapiens) (UniProt P00533). Kind of assay: EGFR binders on small-molecule microarrays, primary screen, biochemical, small-molecule microarray, 635 nm fluorescence (AID 1104).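 Also: score merges 667 nm emission intensity with spot signal to noise over triplicate slides.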 Conditions: EGFR binding, higher = more signal.
Sequence of Epidermal growth factor receptor (Homo sapiens) (P00533 whole entry, looked up): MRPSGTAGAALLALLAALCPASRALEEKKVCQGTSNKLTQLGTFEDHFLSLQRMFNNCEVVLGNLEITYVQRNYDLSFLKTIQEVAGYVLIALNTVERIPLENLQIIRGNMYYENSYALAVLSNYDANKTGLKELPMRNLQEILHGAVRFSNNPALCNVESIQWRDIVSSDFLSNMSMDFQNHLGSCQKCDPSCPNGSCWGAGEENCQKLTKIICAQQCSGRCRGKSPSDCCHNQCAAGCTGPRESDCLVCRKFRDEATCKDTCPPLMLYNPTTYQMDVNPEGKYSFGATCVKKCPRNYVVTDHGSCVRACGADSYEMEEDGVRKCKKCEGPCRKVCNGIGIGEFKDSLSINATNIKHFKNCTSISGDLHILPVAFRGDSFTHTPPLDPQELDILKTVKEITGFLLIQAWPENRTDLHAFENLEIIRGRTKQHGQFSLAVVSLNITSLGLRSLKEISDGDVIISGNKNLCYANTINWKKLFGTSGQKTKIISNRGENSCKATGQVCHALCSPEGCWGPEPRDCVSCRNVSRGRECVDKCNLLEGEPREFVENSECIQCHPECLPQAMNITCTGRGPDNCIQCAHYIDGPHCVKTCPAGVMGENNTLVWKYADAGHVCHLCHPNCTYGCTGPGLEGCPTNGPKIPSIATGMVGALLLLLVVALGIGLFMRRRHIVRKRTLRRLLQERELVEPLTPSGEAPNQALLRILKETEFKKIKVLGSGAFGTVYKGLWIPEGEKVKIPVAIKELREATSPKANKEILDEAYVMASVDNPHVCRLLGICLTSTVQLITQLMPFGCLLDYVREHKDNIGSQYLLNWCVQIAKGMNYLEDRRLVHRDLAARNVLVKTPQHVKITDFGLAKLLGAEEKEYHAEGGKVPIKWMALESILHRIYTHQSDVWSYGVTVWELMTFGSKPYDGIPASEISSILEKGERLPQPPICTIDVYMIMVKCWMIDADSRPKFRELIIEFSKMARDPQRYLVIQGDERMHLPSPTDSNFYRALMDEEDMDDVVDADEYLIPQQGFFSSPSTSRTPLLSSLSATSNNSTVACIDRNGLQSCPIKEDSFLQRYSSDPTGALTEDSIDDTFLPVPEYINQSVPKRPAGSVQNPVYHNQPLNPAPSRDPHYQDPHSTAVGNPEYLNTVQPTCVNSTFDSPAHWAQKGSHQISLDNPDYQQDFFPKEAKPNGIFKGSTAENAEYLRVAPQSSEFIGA
Assay [18] has as its target Follistatin-related protein 3 (Homo sapiens) (UniProt O95633). The experiment in a line: FSTL3 binders on small-molecule microarrays, primary screen, biochemical, small-molecule microarray, 635 nm fluorescence (AID 1105).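 Also: score merges emission near 667 nm and signal to noise per printed spot across three slides.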 As to conditions: FSTL3 binding, higher = more signal.
The target in assay [19] is Dickkopf-related protein 1 (Homo sapiens) (UniProt O94907). The experiment in a line: DKK1 binders on small-molecule microarrays, primary screen, biochemical, small-molecule microarray, 635 nm fluorescence scan (AID 1106).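 Also: score merges emission near 667 nm with signal to noise over three replicate slides.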 As to conditions: DKK1 binding, higher = more signal.
Sequence of Dickkopf-related protein 1 (Homo sapiens) (O94907 whole entry, looked up): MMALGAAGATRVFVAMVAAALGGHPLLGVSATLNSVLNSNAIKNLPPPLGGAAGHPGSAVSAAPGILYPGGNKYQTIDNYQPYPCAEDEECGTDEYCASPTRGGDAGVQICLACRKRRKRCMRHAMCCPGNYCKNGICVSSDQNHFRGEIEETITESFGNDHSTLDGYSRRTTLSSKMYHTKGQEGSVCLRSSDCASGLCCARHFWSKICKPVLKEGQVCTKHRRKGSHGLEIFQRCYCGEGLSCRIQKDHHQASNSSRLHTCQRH
In assay [20] the test system is Inhibin beta A chain (activin A). The experiment in a line: INHBA (activin A) binders on microarrays, primary screen, biochemical, small-molecule microarray, 635 nm fluorescence scan (AID 1107).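 Also: mouse activin A protein probed at 4.33 µg/mL on printed slides; score merges bound-protein fluorescence near 667 nm with spot signal-to-noise.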 Conditions: small-molecule microarray binding, higher = more signal.

Calls of active or inactive are those of the source.

Sequence of Follistatin-related protein 3 (Homo sapiens) (O95633 whole entry, looked up): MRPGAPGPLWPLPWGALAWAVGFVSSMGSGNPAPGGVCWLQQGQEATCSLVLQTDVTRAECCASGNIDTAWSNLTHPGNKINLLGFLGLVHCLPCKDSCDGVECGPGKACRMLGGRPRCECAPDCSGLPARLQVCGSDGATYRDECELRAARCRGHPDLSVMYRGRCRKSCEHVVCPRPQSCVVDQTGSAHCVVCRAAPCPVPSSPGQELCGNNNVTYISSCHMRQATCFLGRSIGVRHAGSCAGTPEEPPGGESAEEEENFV

With `[N-]=[N+]=NCc1ccccc1C[C@@]1(C(=O)NCc2ccccc2)N=C(c2ccc(OCCCO)cc2)O[C@@H]1c1ccccc1N=[N+]=[N-]`, the composite z-score in [1] is 1.18; in assay [5], 2.88; in [7] it was 0.198; in [8], -0.247; in assay [9], 0.412; in assay [10], -0.0831. The composite z-score in assay [11] is -0.108; in assay [12] it was 0.559; in assay [13], 1.13; in [15], 0.894; in assay [16] it was 1.21; in [17], -0.475. Further, the results for the composite z-score in assay [18], in assay [19] and in [20] were -0.206, -0.666 and 0.376, respectively. Further, the z-score is -1.38 (inactive) in assay [2]; 1.57 (inactive) in assay [3]; 6.91 (inactive) in assay [4]; 0.213 (inactive) in [6]; -0.758 (inactive) in [14].
For the compound `CCOC(=O)C[C@H]1[C@H](OC(=O)c2cc3ccccc3oc2=O)[C@@H](NC(=O)c2ccc(-c3ccccc3)cc2)c2cc(OCCCO)ccc2N1C(=O)c1ccccc1`, the composite z-score in assay [1] was 1.02; in assay [5], 1.21; in assay [7], -0.0367; in assay [8] it was 1.68; in [9], 1.09; in assay [10], 0.0526. Besides, the composite z-score in assay [11] is 1.17; in assay [12] it was -0.24; in [13], -0.466; in assay [15], 1.02; in assay [16], 1.04; in assay [17], 0.613. Further, the composite z-score in [18] came out at 1.05; in assay [19] it was 1.22; in assay [20], 0.479. Further, the z-score in assay [2] was 0.11 (inactive); in assay [3], -1.64 (inactive); in assay [4] it was 0.117 (inactive); in assay [6], 1.56 (inactive); in assay [14] it was -1.38 (inactive).
As for `CN(C)C(=O)[C@]1(CCS(=O)(=O)c2ccccc2)N=C(c2ccc(OCCCO)cc2)O[C@@H]1c1ccccc1N=[N+]=[N-]`, the composite z-score turned out to be 1.53 in [1]; 3.78 in assay [5]; 0.429 in assay [7]; 1.42 in assay [8]; 1.05 in assay [9]; 0.204 in assay [10]. The composite z-score was 1.78 in assay [11]; 0.774 in assay [12]; 0.923 in assay [13]; 1.42 in [15]; 0.581 in assay [16]; 0.564 in assay [17]. The figures for the composite z-score in assay [18], in [19] and in assay [20] were 1.45, 0.553 and 1.33, respectively. For the same compound, the z-score was 0.154 (inactive) in assay [2]; -0.327 (inactive) in [3]; 1.69 (inactive) in assay [4]; 0.0837 (inactive) in assay [6]; -2.08 (inactive) in assay [14].
For the compound `C#CCN([C@@H](Cc1ccc(O)cc1)C(=O)OC)[C@@H](/C=C/C1CC1)[C@H](O)Cc1ccccc1`, the composite z-score in [1] is 0.0371; in [5] it was -0.0965; in [7] it was -0.241; in assay [8] it was 0.0698; in assay [9], 0.337; in assay [10], -0.13. The composite z-score is -0.189 in assay [11]; -0.236 in assay [12]; -0.26 in assay [13]; -0.251 in [15]; -0.689 in assay [16]; -0.0832 in [17]. Also, the composite z-score in [18] is 0.122; in [19], 0.103; in assay [20], 0.644. The z-score in [2] is -0.686 (inactive); in assay [3], -4.05 (inactive); in assay [4], 0.417 (inactive); in assay [6], -1.17 (inactive); in [14] it was 0.25 (inactive).
As for `COc1ccc(-c2cc3c(c(CCc4ccccc4)n2)[Si](C(C)C)(C(C)C)OC3)cn1`, the composite z-score in [1] is -0.876; in assay [5] it was 0.781; in [7] it was -0.248; in assay [8], 0.325; in assay [9], 0.312; in [10], -0.0828. Besides, the composite z-score in [11] is -0.311; in assay [12] it was -0.128; in assay [13], -0.185; in assay [15] it was -0.121; in assay [16] it was -0.926; in [17], 0.168. For the same compound, the composite z-score was 0.282 in assay [18], 0.0275 in [19] and 0.529 in assay [20]. Moreover, the z-score in assay [2] was 0.275 (inactive); in assay [3], -0.726 (inactive); in [4], 0.333 (inactive); in assay [6] it was -0.43 (inactive); in assay [14], -0.0496 (inactive).

Source of the values: PubChem BioAssay.
